{
  "source": "PubChem BioAssay (NCATS)",
  "key": {"[1]": {"assay": "AP1 Signaling Pathway (AID 357)", "settings": "ME-180 AP-1-bla reporter, EGF-induced, beta-lactamase ratio, 5 h; at 17.2 µM (top of the series) unless noted", "procedure,_shortened": "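Beta-lactamase reporter under AP-1 response element, ME-180 background. Stimulus: EC50 EGF. Compound exposure 5 h, 37 °C. Detection: CCF4, 2.5 h RT, 460/530 nm. Values: AC50 from titration.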"}, "[2]": {"molecular_target": "Glucocorticoid receptor (Homo sapiens) (UniProt P04150)", "sequence (P04150 whole entry, looked up)": "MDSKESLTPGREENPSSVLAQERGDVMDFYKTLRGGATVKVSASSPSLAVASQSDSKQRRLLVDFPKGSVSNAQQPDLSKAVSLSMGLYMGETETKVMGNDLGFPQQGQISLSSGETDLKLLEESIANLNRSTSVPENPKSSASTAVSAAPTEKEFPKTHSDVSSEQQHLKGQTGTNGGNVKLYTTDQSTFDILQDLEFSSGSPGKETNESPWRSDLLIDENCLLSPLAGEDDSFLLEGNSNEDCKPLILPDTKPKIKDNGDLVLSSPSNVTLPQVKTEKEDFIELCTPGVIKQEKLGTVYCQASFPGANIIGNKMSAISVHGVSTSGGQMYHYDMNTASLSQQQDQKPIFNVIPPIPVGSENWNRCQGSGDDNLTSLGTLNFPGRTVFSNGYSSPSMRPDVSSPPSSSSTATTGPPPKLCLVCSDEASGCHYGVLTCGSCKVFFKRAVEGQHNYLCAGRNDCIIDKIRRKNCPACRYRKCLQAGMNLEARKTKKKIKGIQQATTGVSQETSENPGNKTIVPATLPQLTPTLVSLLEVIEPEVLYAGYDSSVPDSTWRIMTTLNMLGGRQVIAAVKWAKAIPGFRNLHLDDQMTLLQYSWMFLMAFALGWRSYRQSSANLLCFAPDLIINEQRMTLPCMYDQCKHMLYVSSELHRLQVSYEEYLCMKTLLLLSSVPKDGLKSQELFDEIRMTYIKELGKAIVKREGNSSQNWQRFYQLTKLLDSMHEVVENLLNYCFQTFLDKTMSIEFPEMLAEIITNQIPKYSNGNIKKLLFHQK", "assay": "GR-GFP Redistribution (AID 450;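 active means compounds whose dose series gives a full or clear partial fitted curve of increased nuclear translocation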; further: potency means the concentration at half of the fitted maximal effect)"}, "[3]": {"assay": "qHTS Assay for Identification of Small Molecule Agonists for Hypoxia Response Element Signaling Pathway (AID 914; active means well fitted activation curve with a large enough effect in the signal ratio, with a control signal flat, not every such curve was filed as active; the % refers to the signal ratio; further: potency means the concentration at half of the fitted maximal effect)", "settings": "ME-180 HRE-bla reporter, beta-lactamase ratio, CoCl2, 17 h; activation: active compounds read high", "procedure,_shortened": "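Read-out: CCF4 FRET ratio of 460nm to 530nm emission (excitation 405nm) after 2.5 hours at room temperature, taken from HRE-bla ME-180 cells that had been exposed to compound and EC50 CoCl2 for 17 hours.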"}, "[4]": {"molecular_target": "Cytochrome P450 1A2 (Homo sapiens) (UniProt P05177)", "sequence (P05177 whole entry, looked up)": "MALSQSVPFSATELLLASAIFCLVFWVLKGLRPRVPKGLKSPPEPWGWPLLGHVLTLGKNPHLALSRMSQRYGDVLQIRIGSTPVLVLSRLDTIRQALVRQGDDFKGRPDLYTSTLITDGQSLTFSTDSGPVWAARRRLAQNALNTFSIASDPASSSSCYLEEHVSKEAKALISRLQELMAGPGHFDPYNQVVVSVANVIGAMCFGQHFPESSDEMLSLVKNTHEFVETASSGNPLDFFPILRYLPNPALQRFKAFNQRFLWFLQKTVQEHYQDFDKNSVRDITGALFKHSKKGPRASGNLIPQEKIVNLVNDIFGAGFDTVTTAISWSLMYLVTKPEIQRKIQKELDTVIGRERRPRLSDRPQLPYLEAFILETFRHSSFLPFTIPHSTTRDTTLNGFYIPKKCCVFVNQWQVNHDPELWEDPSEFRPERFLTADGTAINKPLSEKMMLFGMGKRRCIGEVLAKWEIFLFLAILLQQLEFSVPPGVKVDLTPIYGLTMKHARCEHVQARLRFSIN", "assay": "p450-cyp1a2 (AID 410; calls by dose curve; further: potency means the concentration at half of the fitted maximal effect)", "procedure,_shortened": "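Inhibition was calculated relative to 57 uM furafylline (full inhibition). The reaction used human CYP1A2 at 20nM with Luciferin-ME at its Km, 100uM, driven by an NADPH-regenerating system for 60 min at room temperature.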"}, "[5]": {"assay": "NFAT Signaling Pathway (AID 444)", "settings": "Jurkat NFAT-bla M1, carbachol, beta-lactamase ratio, 5 h; at 17.2 µM (top of the series) unless noted", "procedure,_shortened": "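Jurkat cells with NFAT-driven β-lactamase reporter and co-expressed M1 receptor, stimulated with carbachol (final 1 uM, ~EC50), compound titration, 5 h at 37 °C. CCF4 loaded 1 h at RT; 460/530 nm ratio gave %activity and AC50.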"}, "[6]": {"assay": "Stat Signaling Pathway (AID 446);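 further: ME-180 cervical cancer cells given 40 pM IL-6 alongside compound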", "settings": "ME-180 SIE beta-lactamase reporter, IL-6 stimulated, 5 h", "procedure,_shortened": "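Screening format detects activators and inhibitors alike: ME-180 SIE-bla cells stimulated at 40 pM IL-6 for 5 hrs with compound, then dual-emission beta-lactamase read at 405 nm excitation.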"}, "[7]": {"molecular_target": "Mitogen-activated protein kinase 10 (Mus musculus) (UniProt Q61831)", "assay": "JNK3 AlphaScreen Assay (AID 530);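 further: signal reports phosphorylation of biotinylated GST-cJun 1-79 at Ser73 with 10 µM ATP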", "procedure,_shortened": "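qHTS format: compounds tested as titrations against IL-1beta/TNF-alpha-activated HepG2 lysate JNK3 with biotin-GST-cJun substrate and 10 uM ATP at room temperature. Loss of anti-phospho-cJun AlphaScreen signal indicates inhibition.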"}, "[8]": {"molecular_target": "3',5'-cyclic-AMP phosphodiesterase 4B (Homo sapiens) (UniProt Q07343)", "sequence (Q07343 whole entry, looked up)": "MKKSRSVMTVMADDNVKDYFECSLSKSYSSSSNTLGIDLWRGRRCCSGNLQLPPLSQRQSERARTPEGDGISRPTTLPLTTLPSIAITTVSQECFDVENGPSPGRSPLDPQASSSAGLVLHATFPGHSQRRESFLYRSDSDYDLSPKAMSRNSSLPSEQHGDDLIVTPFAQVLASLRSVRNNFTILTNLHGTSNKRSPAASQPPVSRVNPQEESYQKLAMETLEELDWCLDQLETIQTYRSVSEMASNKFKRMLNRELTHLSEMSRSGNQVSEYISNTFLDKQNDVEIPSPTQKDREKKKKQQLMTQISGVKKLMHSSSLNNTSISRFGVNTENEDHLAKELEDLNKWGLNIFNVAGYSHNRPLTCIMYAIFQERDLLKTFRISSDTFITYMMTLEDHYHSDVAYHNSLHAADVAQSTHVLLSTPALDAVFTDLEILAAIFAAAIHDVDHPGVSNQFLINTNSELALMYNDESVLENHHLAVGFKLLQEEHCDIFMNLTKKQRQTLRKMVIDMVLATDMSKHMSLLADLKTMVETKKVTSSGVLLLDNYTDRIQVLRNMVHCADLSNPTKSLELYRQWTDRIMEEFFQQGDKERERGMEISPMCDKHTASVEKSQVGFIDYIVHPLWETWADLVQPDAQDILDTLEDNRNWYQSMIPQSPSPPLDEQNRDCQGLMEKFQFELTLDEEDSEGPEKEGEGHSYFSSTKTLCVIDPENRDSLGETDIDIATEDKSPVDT", "assay": "qHTS Assay for Inhibitors of PDE-IV (AID 607; active means well fitted activation curve with a large enough effect in the main read-out, with a control signal flat, not every such curve was filed as active)", "procedure,_shortened": "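The readout is membrane depolarisation from a cAMP-sensing CNG channel, detected with a potential dye at ex 535/em 590. Cells were HEK293-derived (endogenous PDE-IV) at 1000 cells/well, titrated up to 22.9 uM final.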"}, "[9]": {"molecular_target": "Guanine nucleotide-binding protein G(i) subunit alpha-1 (Homo sapiens) (UniProt P63096)", "sequence (P63096 whole entry, looked up)": "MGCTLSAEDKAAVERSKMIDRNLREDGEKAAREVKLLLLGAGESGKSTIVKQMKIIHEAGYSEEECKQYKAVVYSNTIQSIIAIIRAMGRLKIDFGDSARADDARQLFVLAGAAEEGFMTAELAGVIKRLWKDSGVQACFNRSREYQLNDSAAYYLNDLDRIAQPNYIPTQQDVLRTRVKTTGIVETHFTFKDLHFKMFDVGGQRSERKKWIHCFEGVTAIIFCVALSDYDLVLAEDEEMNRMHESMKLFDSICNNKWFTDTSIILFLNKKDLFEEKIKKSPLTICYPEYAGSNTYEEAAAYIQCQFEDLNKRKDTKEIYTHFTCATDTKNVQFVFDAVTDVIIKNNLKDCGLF", "assay": "qHTS Assay for Inhibitors of RGS12 GoLoco Motif Activity (Green Fluorophore) (AID 879; active means well fitted curve in the direction sought with a large enough effect; an effect the other way counts as inactive or inconclusive;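 further: negative values mean loss of peptide binding seen as reduced polarization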)", "procedure,_shortened": "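Fluorescence polarization assay: 50 nM Gαi1 with 10 nM FITC-labeled RGS12 GoLoco peptide in 10 mM Tris pH 7.5, 150 mM NaCl, 0.1 mM GDP, 0.05% NP40, 10 min at room temperature with compound.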"}, "[10]": {"molecular_target": "Cytochrome P450 3A4 (Homo sapiens) (UniProt P08684)", "sequence (P08684 whole entry, looked up)": "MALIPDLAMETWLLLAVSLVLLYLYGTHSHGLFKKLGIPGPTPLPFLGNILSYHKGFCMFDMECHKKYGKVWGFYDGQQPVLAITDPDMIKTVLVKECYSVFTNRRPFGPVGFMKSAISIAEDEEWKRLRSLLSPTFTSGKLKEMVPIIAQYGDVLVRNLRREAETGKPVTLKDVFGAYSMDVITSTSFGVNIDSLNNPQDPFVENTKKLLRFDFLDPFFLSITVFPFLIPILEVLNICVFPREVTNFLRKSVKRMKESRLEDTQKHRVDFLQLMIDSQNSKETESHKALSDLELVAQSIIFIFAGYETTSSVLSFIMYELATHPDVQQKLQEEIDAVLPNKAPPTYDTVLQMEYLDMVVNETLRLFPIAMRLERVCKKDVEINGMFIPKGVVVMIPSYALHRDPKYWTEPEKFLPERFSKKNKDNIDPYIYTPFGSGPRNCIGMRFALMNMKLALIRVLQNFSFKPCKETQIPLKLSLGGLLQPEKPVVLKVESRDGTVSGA", "assay": "qHTS Assay for Activators of Cytochrome P450 3A4 (AID 885; active means well fitted curve in the direction sought with a large enough effect; an effect the other way counts as inactive or inconclusive; further: nearly all actives have a fitted effect of over 65% in size)", "procedure,_shortened": "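Steps: enzyme/substrate mix dispensed; compound added, 10 min RT; NADPH regeneration solution added, 60 min RT; luciferin detection buffer stops reaction; 20 min later luminescence measured.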"}, "[11]": {"assay": "qHTS Assay for Identification of Small Molecule Antagonists for NFkB Signaling Pathway (AID 895; active means well fitted inhibition curve with a large enough effect in the signal ratio, with a control signal flat, not every such curve was filed as active; the % refers to the signal ratio)", "procedure,_shortened": "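ME-180 NFkB-bla cells (beta-lactamase under NFkB response element), plated overnight, treated with compound then 10 pM TNF alpha (about EC50) for 5 hrs at 37 C. LiveBLAzer FRET read at 460/530 nm emission, 405 nm excitation.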"}, "[12]": {"molecular_target": "Muscarinic acetylcholine receptor M1 (Rattus norvegicus) (UniProt P08482)", "sequence (P08482 whole entry, looked up)": "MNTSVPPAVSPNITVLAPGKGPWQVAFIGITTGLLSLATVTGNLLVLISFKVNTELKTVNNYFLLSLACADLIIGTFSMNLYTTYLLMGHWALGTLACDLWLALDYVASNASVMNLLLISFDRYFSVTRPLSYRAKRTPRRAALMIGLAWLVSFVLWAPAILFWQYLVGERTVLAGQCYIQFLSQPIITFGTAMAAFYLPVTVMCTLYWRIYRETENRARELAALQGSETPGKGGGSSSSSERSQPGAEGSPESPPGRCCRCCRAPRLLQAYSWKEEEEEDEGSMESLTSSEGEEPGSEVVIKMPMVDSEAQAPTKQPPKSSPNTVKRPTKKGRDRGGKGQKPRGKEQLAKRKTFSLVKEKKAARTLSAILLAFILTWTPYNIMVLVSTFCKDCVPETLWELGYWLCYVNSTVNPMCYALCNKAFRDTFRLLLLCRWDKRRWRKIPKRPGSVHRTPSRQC", "assay": "qHTS Assay for Antagonists of Acetylcholine Muscarinic M1 Receptor: Measurement of IP-One Response (AID 944; active means well fitted curve in the direction sought with a large enough effect; an effect the other way counts as inactive or inconclusive; further: nearly all actives have a fitted effect of over 75% in size)", "procedure,_shortened": "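Steps: plate transfected CHO-M1 cells overnight; add test compound, 10 min; add carbachol (200 nM, EC80) in stimulation buffer with LiCl; incubate 30 min; add labelled IP1 tracer and anti-IP1 antibody in lysis buffer; read HTRF after 10 min.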"}, "[13]": {"molecular_target": "Pyruvate kinase (Leishmania mexicana) (UniProt Q27686)", "sequence (Q27686 2-499 E452W)": "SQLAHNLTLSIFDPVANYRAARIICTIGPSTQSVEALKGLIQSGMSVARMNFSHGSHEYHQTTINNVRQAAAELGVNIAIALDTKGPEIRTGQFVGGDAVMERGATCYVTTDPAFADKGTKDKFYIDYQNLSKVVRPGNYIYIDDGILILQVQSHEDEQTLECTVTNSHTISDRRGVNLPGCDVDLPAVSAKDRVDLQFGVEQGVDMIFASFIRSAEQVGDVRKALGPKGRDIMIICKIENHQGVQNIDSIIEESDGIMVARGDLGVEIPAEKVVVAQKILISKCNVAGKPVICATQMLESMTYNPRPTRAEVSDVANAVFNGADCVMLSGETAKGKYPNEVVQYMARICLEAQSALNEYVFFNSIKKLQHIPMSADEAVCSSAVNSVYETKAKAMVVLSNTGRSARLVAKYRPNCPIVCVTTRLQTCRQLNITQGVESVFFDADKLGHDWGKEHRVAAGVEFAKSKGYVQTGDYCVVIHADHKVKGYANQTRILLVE", "assay": "qHTS Validation Assay for Inhibitors of Leishmania Mexicana Pyruvate Kinase (AID 945; active means well fitted curve in the direction sought with a large enough effect; an effect the other way counts as inactive or inconclusive)", "procedure,_shortened": "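Substrate mix (0.5 mM PEP, 0.1 mM ADP, 7 mM MgCl2, 50 mM KCl, pH 7.2 imidazole) received compound by pin tool, then 0.2 nM LmPYK E451W. After 1 h at room temperature, PKLight was added and luminescence measured.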"}, "[14]": {"molecular_target": "Pyruvate kinase PKM (Homo sapiens) (UniProt P14618)", "sequence (P14618 whole entry, looked up)": "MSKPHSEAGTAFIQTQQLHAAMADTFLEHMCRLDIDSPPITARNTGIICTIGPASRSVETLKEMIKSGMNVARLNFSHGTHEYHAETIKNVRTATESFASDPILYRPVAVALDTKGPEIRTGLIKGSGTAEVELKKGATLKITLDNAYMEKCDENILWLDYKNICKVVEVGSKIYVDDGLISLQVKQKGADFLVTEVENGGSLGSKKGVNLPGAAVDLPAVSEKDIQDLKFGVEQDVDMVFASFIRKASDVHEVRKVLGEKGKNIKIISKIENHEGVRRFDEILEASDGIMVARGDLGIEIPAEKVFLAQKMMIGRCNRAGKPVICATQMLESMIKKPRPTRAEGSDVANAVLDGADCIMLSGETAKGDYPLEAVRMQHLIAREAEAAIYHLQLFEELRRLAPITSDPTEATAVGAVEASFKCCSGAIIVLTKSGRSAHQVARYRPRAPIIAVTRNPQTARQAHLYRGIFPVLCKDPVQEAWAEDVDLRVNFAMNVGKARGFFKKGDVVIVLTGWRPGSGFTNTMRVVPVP", "assay": "qHTS Assay for Activators of Human Muscle Pyruvate Kinase (AID 954; active means well fitted curve in the direction sought with a large enough effect, not every such curve was filed as active)", "procedure,_shortened": "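Reaction: 0.1 nM purified PKM2 with 0.5 mM phosphoenolpyruvate and 0.1 mM ADP, room temperature, 1 h. Readout: luciferase-based ATP luminescence after stop reagent. Activators judged against a 0.3 nM enzyme column.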"}, "[15]": {"molecular_target": "Alpha-galactosidase A (Homo sapiens) (UniProt P06280)", "sequence (P06280 whole entry, looked up)": "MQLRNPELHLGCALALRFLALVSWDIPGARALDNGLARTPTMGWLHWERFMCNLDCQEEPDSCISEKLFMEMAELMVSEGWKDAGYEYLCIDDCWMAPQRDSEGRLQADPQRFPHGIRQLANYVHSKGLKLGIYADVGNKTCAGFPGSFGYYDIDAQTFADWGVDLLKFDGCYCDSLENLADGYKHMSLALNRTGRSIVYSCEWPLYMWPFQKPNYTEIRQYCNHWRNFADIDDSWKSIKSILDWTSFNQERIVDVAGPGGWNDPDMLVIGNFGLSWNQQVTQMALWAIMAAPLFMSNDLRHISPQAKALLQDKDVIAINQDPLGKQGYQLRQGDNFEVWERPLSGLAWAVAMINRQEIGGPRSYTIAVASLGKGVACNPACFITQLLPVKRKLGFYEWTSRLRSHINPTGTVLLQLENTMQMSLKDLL", "assay": "Counterscreen for Glucocerebrosidase Inhibitors: qHTS Assay for Human alpha-Galactosidase at pH 4.5 (AID 992; active means well fitted curve in the direction sought with a large enough effect; an effect the other way counts as inactive or inconclusive)", "procedure,_shortened": "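Concentration-response curves (0.7 nM to 77 uM final) were modeled with the Hill equation to give AC50. Reactions: 2 nM enzyme, 80 uM fluorogenic alpha-galactoside, pH 4.5 citric acid buffer, 20 min, room temperature.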"}, "[16]": {"molecular_target": "alpha-glucosidase (Oryza sativa, rice) (UniProt Q653V4)", "assay": "Counterscreen for Glucocerebrosidase Inhibitors: qHTS Assay for Rice alpha-Glucosidase at pH 5.0 (AID 997; active means well fitted curve in the direction sought with a large enough effect; an effect the other way counts as inactive or inconclusive)", "procedure,_shortened": "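Rice alpha-glucosidase (4 nM final) with 400 uM 4-methylumbelliferyl-alpha-D-glucopyranoside in citrate buffer pH 5.0, 20 min at room temperature, stopped at pH 10; fluorescence 365/440 nm, compounds 0.7 nM–77 uM, AC50 from Hill fits.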"}},
  "note": "A number with no mark means an inactive call. Results filed as inconclusive are left out. A call without a number means that no potency is given here. Activity calls are given as the source filed them. Unless noted, the call rests on the fitted dose curve; in most records, active means well fitted curve in either direction with a large enough effect (not every such curve was filed as active); inconclusive means small, poorly fitted or top-dose-only effect, or another doubt; inactive means flat fitted curve, though single readings scatter.",
  "data": [
    {"compound": "CCNC(=O)c1cc2c(=O)n3cccc(C)c3nc2n(CCc2ccccc2)c1=N", "values": [
      {"measurement": "activity change, negative = inhibition", "setting": "[1]", "value": 20.4, "unit": "%"},
      {"measurement": "Potency", "setting": "[2]", "value": "> 20.6", "unit": "µM"},
      {"measurement": "Potency", "setting": "[3]", "value": "10 µM (active)"}
    ]},
    {"compound": "N#CC1=C(N)C(C#N)(C#N)[C@H](c2ccncc2)[C@H]2CN(C(=O)OCc3ccccc3)CC=C12", "values": [
      {"measurement": "activity change, negative = inhibition", "setting": "[1]", "value": -27.2, "unit": "%"},
      {"measurement": "Potency", "setting": "[2]", "value": "> 20.6", "unit": "µM"}
    ]},
    {"compound": "CCOc1ccc(S(=O)(=O)NC(C)(C)C)cc1-c1nc2c(C(C)(C)C)nn(C)c2c(=O)[nH]1", "values": [
      {"measurement": "activity change, negative = inhibition", "setting": "[1]", "value": -8.82, "unit": "%"},
      {"measurement": "Potency", "setting": "[2]", "value": "> 20.6", "unit": "µM"}
    ]},
    {"compound": "COc1cc([C@H]2c3cc4c(cc3[C@@H](O)[C@@H]3COC(=O)[C@H]23)OCO4)cc(OC)c1OC", "values": [
      {"measurement": "Potency", "setting": "[4]", "value": "inactive"},
      {"measurement": "activity change, negative = inhibition", "setting": "[5]", "value": "-22.1% [at 38 µM]"},
      {"measurement": "activity, negative = inhibition", "setting": "[6]; at 17.2 µM (top of the series)", "value": 16.9, "unit": "%"},
      {"measurement": "activity, negative = inhibition", "setting": "[6]; at 38 µM (top of the series)", "value": -4.5, "unit": "%"},
      {"measurement": "Potency", "setting": "[7]", "value": "inactive"},
      {"measurement": "Potency", "setting": "[8]", "value": "inactive"},
      {"measurement": "outcome", "setting": "[9]", "value": "inactive"},
      {"measurement": "Potency", "setting": "[10]", "value": "inactive"},
      {"measurement": "Potency", "setting": "[11]", "value": "inactive"},
      {"measurement": "Potency", "setting": "[12]", "value": "inactive"},
      {"measurement": "Potency", "setting": "[13]", "value": "inactive"},
      {"measurement": "outcome", "setting": "[14]", "value": "inactive"},
      {"measurement": "outcome", "setting": "[15]", "value": "inactive"},
      {"measurement": "outcome", "setting": "[16]", "value": "inactive"}
    ]},
    {"compound": "CCC/C=C(\\CCC)C(NS(=O)(=O)c1ccc(-c2ccccc2)cc1)c1ccc(C(=O)OC)cc1", "note": "(configuration not stated)", "values": [
      {"measurement": "Potency", "setting": "[4]", "value": "6.31 µM (active)"}
    ]}
  ]
}
